Laboratory results published in PubChem BioAssay (NCI).
About 83,000 compounds went through this panel and 20% of them were active in at least one assay; those are over-represented in the sample as a whole.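 Compound tested at a single concentration for 48 hours in 96-well plates; a percent growth value below 10 was scored as active.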 Unmarked numbers belong to inactive results. The source made the active and inactive calls.

What was measured:
Test in all cases: NCI-60 one-dose screen, 48 h (100 = growth as untreated, 0 = no growth, -100 = all killed)
Details in all cases: 10 µM unless noted
NCI-H23 lung = test system: NCI-H23 lung
NCI-H226 lung = test system: NCI-H226 lung
NCI-H322M lung = test system: NCI-H322M lung
HOP-62 NSCLC = test system: HOP-62 NSCLC
NCI-H460 lung = test system: NCI-H460 lung
NCI-H522 lung = test system: NCI-H522 lung
A549/ATCC NSCLC = test system: A549/ATCC NSCLC
786-0 renal = test system: 786-0 renal
COLO 205 colon = test system: COLO 205 colon
DU-145 prostate = test system: DU-145 prostate
K-562 leukemia = test system: K-562 leukemia
MALME-3M melanoma = test system: MALME-3M melanoma
MDA-MB-231 breast = test system: MDA-MB-231 breast
RXF 393 renal = test system: RXF 393 renal
SF-268 CNS = test system: SF-268 CNS
SF-295 CNS = test system: SF-295 CNS
SF-539 CNS = test system: SF-539 CNS
UACC-257 melanoma = test system: UACC-257 melanoma
M14 melanoma = test system: M14 melanoma
HCT-15 colon = test system: HCT-15 colon

| Structure (SMILES) | growth (NCI-H23 lung) | growth (NCI-H226 lung) | growth (NCI-H322M lung) | growth (HOP-62 NSCLC) | growth (NCI-H460 lung) | growth (NCI-H522 lung) | growth (A549/ATCC NSCLC) | growth (786-0 renal) | growth (COLO 205 colon) | growth (DU-145 prostate) | growth (K-562 leukemia) | growth (MALME-3M melanoma) | growth (MDA-MB-231 breast) | growth (RXF 393 renal) | growth (SF-268 CNS) | growth (SF-295 CNS) | growth (SF-539 CNS) | growth (UACC-257 melanoma) | growth (M14 melanoma) | growth (HCT-15 colon) |
| --- | --- | --- | --- | --- | --- | --- | --- | --- | --- | --- | --- | --- | --- | --- | --- | --- | --- | --- | --- | --- |
| CC(C)c1nc(N(C)S(C)(=O)=O)nc(-c2ccc(F)cc2)c1/C=C/[C@@H](O)C[C@@H](O)CC(=O)O | 109% | 105% | 93.9% | 108% | 118% | 69.9% | 97.9% | 106% | 105% | 103% | 130% | 104% | 63.7% | 105% | 77.5% | 100% | 97.6% | 103% | 104% | 95.2% |
| COc1cccc(-c2nnc(N)o2)c1 | 101% | 103% | 99.5% | 102% | 107% | 96.8% | 102% | 100% | 117% | 107% | 98.1% | 106% | 124% | 94.6% | 111% | 113% | 111% | 92.7% | 91.1% | 106% |
| COC1=CC(c2ccc[nH]2)=N/C1=C\c1[nH]c(C)c(C(=O)CCC(=O)Oc2ccc3c(c2)CCC2C3CC[C@]3(C)C(=O)CC[C@@H]23)c1C (stereo not given in full) | 73.5% | 87.6% | 81.4% | 80.2% | 48.3% | 57.3% | 49.9% | 75.8% | 87.9% | 28.5% | 39.2% | 103% | 1.14% (active) | 93.1% | 52.6% | 86.4% | 83.7% | 106% | 104% | 45.6% |
| O=C(Nc1cccc2ccccc12)c1cc2c(cc1Br)OCO2 | 88.6% | 81% | 97.8% | 125% | 92.9% | 103% | 113% | 158% | 76.2% | 103% | 97.8% | 89.4% | 102% | 126% | 104% | 107% | 78.6% | 114% | 162% | 104% |
| COc1cc(/C=C/C(=O)N2CCN(C(=O)/C=C/c3ccccc3)CC2)cc(OC)c1OC | 108% | 102% | 104% | 103% | 105% | 92.7% | 99.8% | 101% | 113% | 129% | 97% | 97.8% | 85.6% | 125% | 111% | 110% | 107% | 102% | 103% | 109% |
| O=C1/C(=C/c2ccc([N+](=O)[O-])s2)Oc2ccc(Br)cc21 | -48.3% (active) | -57% (active) | -29.7% (active) | -49.8% (active) | -51.9% (active) | -77.7% (active) | -39.6% (active) | -13.4% (active) | -80% (active) | -72.1% (active) | -5.87% (active) | -59.7% (active) | -64% (active) | -59.9% (active) | -52.1% (active) | -31.3% (active) | -73.7% (active) | -39.2% (active) | -54.1% (active) | -3.34% (active) |
| N#CCNc1ccccc1N | 86.6% | 101% | 82% | 85.2% | 101% | 65.4% | 92.2% | 99% | 90.2% | 106% | 97.3% | 96.2% | 101% | 110% | 102% | 106% | 103% | 98.3% | 93.4% | 108% |
| C=C(C[C@](O)(C(=O)/C=C/c1ccc(Cl)cc1)C(=O)OC)c1ccccc1 | 64.4% | 89.7% | 90.3% | 54% | 88.6% | 66% | 74.4% | 84% | 60.4% | 97.4% | 50.7% | 95.7% | 71% | 52.5% | 87.4% | 98.9% | 75.8% | 91.7% | 84.1% | 3.71% (active) |
| O=C(Nc1cccc([N+](=O)[O-])c1)c1cccc(C(=O)Nc2cccc([N+](=O)[O-])c2)c1 | 107% | 71% | 77.1% | 106% | 74% | 22.5% | 59.9% | 73.9% | 120% | 84.5% | 91.2% | 49.5% | 83.1% | 29.4% | 30.2% | 67.3% | 84.3% | 77% | 85.4% | 85.5% |
| COc1ccc2nc(-c3ccc(-n4cncc4-c4ccc(OC)c(N)c4)cc3)sc2c1 | 108% | 108% | 95.3% | 116% | 100% | 82% | 93.5% | 111% | 105% | 119% | 90.6% | 131% | 104% | 113% | 109% | 99.8% | 105% | 109% | 110% | 97.4% |
| Cc1cc(=O)n2n1-c1ccc(Cl)cc1NC(=O)C2 | 109% | 93.9% | 85.6% | 104% | 112% | 96.2% | 100% | 108% | 115% | 111% | 104% | 103% | 122% | 104% | 109% | 98.2% | 99% | 89% | 115% | 101% |
| Cc1cc(N2CCOCC2)nc(N2CCOCC2)n1 | 94.6% | 110% | 92.2% | 82.2% | 99.4% | 78.6% | 98.1% | 92.7% | 118% | 117% | 112% | 107% | 114% | 118% | 100% | 113% | 97.5% | 105% | 105% | 102% |
| O=C(C(Br)Br)C(Br)C(Br)c1ccccc1 (stereo not given) | 90.1% | 95% | 109% | 109% | 104% | -33.3% (active) | 98.5% | 107% | 4.54% (active) | 87.4% | 18.9% | -37.9% (active) | 109% | 25.3% | 116% | 116% | 97.2% | 57.7% | 81.5% | 20.5% |
| CCc1[nH]nc(-c2ccc(OC)cc2)c1-c1ccccc1OCCN(CC)CC | 91.4% | 94.9% | 97.7% | 84.6% | 103% | 114% | 93.2% | 74.7% | 77% | 102% | 88.4% | 95.5% | 99.2% | 79.3% | 89% | 85.7% | 99% | 97.9% | 87.1% | 105% |
| CCOc1cccc(C2CC(=O)Nc3cc4c(cc32)OCO4)c1 (stereo not given) | 77.9% | 65% | 91.1% | 87% | 94.2% | 66.5% | 94.2% | 93.4% | 96.8% | 94.5% | 48.2% | 83.4% | 111% | 78.8% | 89.4% | 76% | 91.7% | 94.5% | 102% | 77.3% |
| COc1cc(C2CC(=O)Nc3c2cc(Br)c2ccccc32)cc(Br)c1OC (stereo not given) | 58.8% | 27.1% | 40.7% | 24% | 10.9% | 21.3% | 3.52% (active) | 0.846% (active) | 37.1% | 64.7% | 20.2% | 39.9% | 28% | 35.8% | 55.4% | -31.3% (active) | 74.4% | 73.4% | 48.2% | 39.6% |
